Results reported in the supplement of paper PMC7724964.

T1: ZGPAT 120-268 zf-CCCH+TUDOR (domain begin residue: 120, domain end residue: 268), Q8N5A5
T1 chain: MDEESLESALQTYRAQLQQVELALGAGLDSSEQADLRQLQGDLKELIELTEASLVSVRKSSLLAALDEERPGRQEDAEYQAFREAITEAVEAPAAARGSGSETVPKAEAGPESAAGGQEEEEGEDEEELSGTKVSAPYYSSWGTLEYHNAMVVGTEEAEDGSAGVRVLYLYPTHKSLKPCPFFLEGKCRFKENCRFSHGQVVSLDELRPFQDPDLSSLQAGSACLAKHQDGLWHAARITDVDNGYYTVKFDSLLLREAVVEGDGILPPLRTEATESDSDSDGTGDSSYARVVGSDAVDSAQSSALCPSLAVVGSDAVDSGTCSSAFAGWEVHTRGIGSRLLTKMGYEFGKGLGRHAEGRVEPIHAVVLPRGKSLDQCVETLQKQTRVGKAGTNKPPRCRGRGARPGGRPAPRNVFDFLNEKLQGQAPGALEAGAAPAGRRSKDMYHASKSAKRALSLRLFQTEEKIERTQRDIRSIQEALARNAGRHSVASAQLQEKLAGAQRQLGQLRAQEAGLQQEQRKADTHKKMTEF

T2: NR1H3 204-447 Hormone_recep (domain begin residue: 204, domain end residue: 447), Q13133
T2 chain: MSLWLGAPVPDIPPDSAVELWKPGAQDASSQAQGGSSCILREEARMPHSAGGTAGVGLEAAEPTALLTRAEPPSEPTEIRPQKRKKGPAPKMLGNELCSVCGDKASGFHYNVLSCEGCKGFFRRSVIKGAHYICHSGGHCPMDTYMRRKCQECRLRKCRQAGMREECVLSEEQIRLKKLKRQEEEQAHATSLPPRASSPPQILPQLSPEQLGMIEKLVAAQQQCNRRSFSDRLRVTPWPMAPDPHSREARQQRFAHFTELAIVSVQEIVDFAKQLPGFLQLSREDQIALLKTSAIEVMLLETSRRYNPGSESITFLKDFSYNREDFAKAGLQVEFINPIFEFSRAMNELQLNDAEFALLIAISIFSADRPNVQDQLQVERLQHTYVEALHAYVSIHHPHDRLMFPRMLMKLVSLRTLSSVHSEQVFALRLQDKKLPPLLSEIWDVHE

T3: MYL6 4-151 EF-hand_6 (domain begin residue: 4, domain end residue: 151), P60660
T3 chain: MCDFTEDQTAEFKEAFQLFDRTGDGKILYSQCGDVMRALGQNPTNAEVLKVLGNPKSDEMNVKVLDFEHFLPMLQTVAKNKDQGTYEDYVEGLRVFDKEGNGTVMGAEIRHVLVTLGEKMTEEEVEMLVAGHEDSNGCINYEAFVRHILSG

T4: NFKBIA 70-282 EF-hand_6 (domain begin residue: 70, domain end residue: 282), P25963
T4 chain: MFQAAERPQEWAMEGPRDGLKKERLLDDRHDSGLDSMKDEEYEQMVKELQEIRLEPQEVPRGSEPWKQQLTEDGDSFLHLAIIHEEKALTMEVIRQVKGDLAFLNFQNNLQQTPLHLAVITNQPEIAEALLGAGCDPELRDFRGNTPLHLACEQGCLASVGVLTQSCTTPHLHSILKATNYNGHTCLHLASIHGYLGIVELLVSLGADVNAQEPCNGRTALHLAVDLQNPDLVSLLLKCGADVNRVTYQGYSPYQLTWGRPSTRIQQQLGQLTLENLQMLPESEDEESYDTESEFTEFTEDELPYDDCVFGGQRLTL

T5: NUP98 730-880 Nucleoporin2 (domain begin residue: 730, domain end residue: 880), P52948
T5 chain: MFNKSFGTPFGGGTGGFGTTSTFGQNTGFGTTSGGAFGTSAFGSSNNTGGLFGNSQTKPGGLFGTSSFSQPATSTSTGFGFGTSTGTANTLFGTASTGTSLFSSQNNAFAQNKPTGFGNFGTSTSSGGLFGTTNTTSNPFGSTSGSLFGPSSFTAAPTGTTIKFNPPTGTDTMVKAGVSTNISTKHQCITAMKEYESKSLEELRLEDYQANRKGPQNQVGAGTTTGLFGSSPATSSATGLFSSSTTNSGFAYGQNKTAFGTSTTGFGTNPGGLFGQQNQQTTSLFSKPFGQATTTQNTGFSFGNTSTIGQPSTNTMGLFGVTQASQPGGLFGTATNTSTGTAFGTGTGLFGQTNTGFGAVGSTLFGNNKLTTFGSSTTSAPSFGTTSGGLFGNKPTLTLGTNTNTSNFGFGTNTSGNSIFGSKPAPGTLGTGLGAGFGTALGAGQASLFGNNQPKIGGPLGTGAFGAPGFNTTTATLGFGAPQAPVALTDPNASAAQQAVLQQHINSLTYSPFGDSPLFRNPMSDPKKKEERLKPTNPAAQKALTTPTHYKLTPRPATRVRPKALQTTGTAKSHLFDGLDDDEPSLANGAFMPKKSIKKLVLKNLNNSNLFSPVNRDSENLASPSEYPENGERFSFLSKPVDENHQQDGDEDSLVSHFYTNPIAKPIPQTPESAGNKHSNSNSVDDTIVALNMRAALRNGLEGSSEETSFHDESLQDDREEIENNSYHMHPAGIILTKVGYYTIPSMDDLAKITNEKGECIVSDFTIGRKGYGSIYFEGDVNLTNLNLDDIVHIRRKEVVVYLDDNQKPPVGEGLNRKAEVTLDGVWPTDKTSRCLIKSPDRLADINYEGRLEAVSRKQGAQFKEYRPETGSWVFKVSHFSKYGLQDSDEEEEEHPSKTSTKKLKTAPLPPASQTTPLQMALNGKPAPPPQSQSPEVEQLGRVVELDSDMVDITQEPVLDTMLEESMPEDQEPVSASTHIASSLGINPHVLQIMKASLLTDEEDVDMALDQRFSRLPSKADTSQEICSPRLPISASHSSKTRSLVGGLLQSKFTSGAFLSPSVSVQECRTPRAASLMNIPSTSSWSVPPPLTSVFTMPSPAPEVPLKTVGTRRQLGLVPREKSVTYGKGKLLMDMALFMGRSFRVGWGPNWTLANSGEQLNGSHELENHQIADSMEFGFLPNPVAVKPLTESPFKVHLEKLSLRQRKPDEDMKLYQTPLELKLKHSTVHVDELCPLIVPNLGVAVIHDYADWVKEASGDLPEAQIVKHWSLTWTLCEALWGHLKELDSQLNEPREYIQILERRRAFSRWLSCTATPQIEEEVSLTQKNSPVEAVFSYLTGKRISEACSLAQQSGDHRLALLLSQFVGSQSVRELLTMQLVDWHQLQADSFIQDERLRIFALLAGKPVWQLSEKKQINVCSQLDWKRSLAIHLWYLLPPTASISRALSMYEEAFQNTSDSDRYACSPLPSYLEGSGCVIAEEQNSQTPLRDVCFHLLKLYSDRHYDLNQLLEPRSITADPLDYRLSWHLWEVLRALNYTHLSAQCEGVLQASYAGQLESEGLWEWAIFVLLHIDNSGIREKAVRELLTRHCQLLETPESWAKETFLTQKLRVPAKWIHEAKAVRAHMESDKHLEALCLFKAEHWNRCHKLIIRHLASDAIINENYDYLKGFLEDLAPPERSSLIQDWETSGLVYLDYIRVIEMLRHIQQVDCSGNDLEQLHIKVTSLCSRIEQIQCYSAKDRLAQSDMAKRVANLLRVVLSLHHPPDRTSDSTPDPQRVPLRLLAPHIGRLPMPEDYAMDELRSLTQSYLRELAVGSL

T6: NR4A2 327-598 Hormone_recep (domain begin residue: 327, domain end residue: 598), P43354
T6 chain: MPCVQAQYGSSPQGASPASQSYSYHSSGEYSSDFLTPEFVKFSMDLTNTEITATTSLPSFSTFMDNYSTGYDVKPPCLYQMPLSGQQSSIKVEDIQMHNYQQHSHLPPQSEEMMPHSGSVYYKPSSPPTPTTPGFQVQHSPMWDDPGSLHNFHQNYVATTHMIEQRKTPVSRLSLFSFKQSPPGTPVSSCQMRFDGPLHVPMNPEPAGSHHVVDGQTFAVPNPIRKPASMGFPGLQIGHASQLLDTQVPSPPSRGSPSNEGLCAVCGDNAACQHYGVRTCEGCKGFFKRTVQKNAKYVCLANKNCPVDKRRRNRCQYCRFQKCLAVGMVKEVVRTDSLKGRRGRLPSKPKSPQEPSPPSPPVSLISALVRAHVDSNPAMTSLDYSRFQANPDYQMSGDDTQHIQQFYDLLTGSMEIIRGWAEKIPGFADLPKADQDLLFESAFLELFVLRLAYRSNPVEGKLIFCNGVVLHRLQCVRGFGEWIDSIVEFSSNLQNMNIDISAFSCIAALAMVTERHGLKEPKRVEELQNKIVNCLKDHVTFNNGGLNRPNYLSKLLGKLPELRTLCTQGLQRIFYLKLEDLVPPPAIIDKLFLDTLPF

T7: NR1D2 386-579 Hormone_recep (domain begin residue: 386, domain end residue: 579), Q14995
T7 chain: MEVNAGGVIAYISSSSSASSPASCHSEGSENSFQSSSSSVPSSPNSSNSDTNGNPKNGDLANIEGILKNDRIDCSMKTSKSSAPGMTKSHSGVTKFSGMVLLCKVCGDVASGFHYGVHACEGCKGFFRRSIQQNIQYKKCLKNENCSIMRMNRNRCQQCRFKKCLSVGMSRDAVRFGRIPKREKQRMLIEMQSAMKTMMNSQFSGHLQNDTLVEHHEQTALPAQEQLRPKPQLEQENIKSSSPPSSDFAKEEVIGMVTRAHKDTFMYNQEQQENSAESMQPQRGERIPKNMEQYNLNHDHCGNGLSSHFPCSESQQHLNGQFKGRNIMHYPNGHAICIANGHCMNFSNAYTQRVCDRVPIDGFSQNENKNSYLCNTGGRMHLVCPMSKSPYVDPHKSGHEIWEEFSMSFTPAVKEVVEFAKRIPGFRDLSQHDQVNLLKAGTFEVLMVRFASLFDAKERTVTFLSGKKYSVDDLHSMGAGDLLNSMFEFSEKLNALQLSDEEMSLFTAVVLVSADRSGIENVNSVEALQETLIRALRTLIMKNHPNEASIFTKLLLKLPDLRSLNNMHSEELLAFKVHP


The binders below were run against MSH6 89-203 PWWP (domain begin residue: 89, domain end residue: 203), P52701 (assay: phage ELISA signal ratio (GST-PRM binding over GST background); higher = stronger binding of peptide-phage to the PRM).
MSH6 89-203 PWWP (domain begin residue: 89, domain end residue: 203), P52701, sequence (P52701 whole entry, the tested form may be a part): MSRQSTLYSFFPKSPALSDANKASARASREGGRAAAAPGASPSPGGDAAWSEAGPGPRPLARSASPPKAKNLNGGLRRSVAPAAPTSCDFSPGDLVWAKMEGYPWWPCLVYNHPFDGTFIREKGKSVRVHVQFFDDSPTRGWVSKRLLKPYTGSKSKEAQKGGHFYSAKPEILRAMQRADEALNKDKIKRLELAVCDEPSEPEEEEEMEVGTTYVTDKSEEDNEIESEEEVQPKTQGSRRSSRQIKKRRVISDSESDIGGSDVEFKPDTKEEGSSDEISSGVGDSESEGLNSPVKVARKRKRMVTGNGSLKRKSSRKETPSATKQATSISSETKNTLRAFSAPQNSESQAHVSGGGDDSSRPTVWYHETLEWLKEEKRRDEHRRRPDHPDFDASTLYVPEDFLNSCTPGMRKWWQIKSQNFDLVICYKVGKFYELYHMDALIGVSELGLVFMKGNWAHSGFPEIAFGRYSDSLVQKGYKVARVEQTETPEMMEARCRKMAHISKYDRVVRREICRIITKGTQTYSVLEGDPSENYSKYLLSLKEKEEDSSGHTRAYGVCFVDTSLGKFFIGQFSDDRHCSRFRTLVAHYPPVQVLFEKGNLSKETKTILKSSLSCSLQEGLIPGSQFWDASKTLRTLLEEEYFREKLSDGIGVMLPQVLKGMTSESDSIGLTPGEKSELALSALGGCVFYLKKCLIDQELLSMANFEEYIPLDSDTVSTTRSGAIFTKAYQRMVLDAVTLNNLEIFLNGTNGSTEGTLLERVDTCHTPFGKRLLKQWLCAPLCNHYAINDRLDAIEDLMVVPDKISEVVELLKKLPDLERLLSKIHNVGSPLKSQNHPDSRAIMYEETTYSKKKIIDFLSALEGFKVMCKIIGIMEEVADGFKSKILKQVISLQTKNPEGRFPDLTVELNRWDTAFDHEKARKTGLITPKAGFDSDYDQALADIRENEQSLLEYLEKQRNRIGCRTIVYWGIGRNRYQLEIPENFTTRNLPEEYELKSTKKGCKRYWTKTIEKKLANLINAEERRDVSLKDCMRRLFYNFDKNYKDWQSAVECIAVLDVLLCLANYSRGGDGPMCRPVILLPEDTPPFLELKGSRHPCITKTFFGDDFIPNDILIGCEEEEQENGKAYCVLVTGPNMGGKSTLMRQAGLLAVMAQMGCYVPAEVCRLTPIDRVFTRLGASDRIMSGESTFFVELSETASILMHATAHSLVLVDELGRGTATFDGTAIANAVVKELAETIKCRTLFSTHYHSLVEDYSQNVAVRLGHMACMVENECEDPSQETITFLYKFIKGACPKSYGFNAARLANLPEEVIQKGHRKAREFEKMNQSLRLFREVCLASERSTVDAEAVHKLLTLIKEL
In short: (§1)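 Each value is the phage ELISA signal on the glutathione S-transferase (GST)-domain fusion divided by the signal on GST alone. Human peptide recognition domains were expressed in 96-well plates, fused to the C-terminus of GST, and selected against an M13 phage library carrying randomized, cysteine-free, glycine-flanked hexadecapeptides on the gene-8 major coat protein. After five selection rounds, approximately 48 individual clones from rounds 4 and 5 were tested by phage ELISA, and positive clones were sequenced.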
In the case of DPMSDLFMHNPFVQEP, the “phage ELISA signal ratio” value is reported as 7.54.

Biological target: T1, ZGPAT 120-268 zf-CCCH+TUDOR (domain …
Assay: as above
In short: as §1
DPMSDLFMHNPFVQEP was tested, and the “phage ELISA signal ratio” value was 8.79.

Biological target: T2, NR1H3 204-447 Hormone_recep (domain …
Assay: as above
In short: as §1
QEWQAWMLSMEEGEMM was tested, and the “phage ELISA signal ratio” value was 15.5.
In the case of VDPDWWDWMMSQLDTN, the “phage ELISA signal ratio” value is reported as 6.41.
With VWPDIYPELQFLHMMY the “phage ELISA signal ratio” value was 5.69.
QDEDVWWAWMMGLGME was tested, and the “phage ELISA signal ratio” value was 8.99.

Biological target: T3, MYL6 4-151 EF-hand_6 (domain begin …
Assay: as above
In short: as §1
In the case of TMMPIWSEGQWWWGHI, the “phage ELISA signal ratio” value is reported as 3.17.
For YFYTQVNGIWYKWVLS, the “phage ELISA signal ratio” value was 4.86.

Biological target: T4, NFKBIA 70-282 EF-hand_6 (domain begin …
Assay: as above
In short: as §1
In the case of WFGMEPEEQSMEWQKW, the “phage ELISA signal ratio” value is reported as 6.64.
With EWFTDHNGADVWLELP the “phage ELISA signal ratio” value was 4.99.
In the case of YMVEEHYYDLMQMLGS, the “phage ELISA signal ratio” value is reported as 11.

Biological target: T5, NUP98 730-880 Nucleoporin2 (domain …
Assay: as above
In short: as §1
For WAEWDASQPDWVPEYQ, the “phage ELISA signal ratio” value was 4.87.

Biological target: T6, NR4A2 327-598 Hormone_recep (domain …
Assay: as above
In short: as §1
For GWSPWYEGRGVDWMTW, the “phage ELISA signal ratio” value was 5.78.
In the case of LNDSEQWFTWAYKYVD, the “phage ELISA signal ratio” value is reported as 9.75.

Biological target: T7, NR1D2 386-579 Hormone_recep (domain …
Assay: as above
In short: as §1
With WQDAWMQAMEQIYPPL the “phage ELISA signal ratio” value was 6.57.
